POLB inh – qHTS Assay for Inhibitors of DNA Polymerase Beta; Potency, µM (top dose mostly 114 µM), without a hit: top-dose activity change, negative = inhibition, usual class: inhibitors; Pol beta primer extension/strand displacement, fluorescence kinetic; AID 485314, 2010; P06746; 340,000 compounds, 1.3% hits; further: on the % scale 0 is the no-effect control and ±100 the full control effect
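Pol beta (10 nM) was preincubated with compound for 15 min at room temperature. The reaction was then started with 50 nM substrate and read immediately and after a further 10 min at room temperature.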
APE1 inh – qHTS Assay for Inhibitors of the Human Apurinic/apyrimidinic Endonuclease 1 (APE1) | 350,000 compounds, 0.35% hits | Potency, µM (titrated, usually from 65.8 µM), without a hit: at the highest dose activity change, negative = inhibition, actives largely listed as inhibitors | recombinant APE1, TAMRA/BHQ-2 abasic DNA cleavage fluorescence | DNA repair nuclease/redox regulator APEX1 (Homo sapiens), P27695 | AID 2517, 2012;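 further: plate controls were vehicle for no effect and reference inhibitor for full effect; nearly all actives have a fitted effect of over 55% in size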
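Measures dequenching upon AP-site incision of a 5'-TAMRA/3'-BHQ-2 THF-containing duplex, 50 nM; human APE1 0.75 nM after 15 min room-temperature exposure to compound; kinetic three-point read at one-minute spacing.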
POLK inh – qHTS for Inhibitors of Polymerase Kappa; 400,000 compounds, 0.53% hits; AID 588579, 2011; DNA polymerase kappa (Homo sapiens), Q9UBT6; Potency, µM (top dose mostly 107 µM), inactives show at the highest dose activity, negative = inhibition, usual class: inhibitors; purified Pol kappa, fluorescent DNA synthesis assay, 10 min; further: on the % scale 0 is the no-effect control and ±100 the full control effect
Target sequence (Q9UBT6 whole entry, looked up): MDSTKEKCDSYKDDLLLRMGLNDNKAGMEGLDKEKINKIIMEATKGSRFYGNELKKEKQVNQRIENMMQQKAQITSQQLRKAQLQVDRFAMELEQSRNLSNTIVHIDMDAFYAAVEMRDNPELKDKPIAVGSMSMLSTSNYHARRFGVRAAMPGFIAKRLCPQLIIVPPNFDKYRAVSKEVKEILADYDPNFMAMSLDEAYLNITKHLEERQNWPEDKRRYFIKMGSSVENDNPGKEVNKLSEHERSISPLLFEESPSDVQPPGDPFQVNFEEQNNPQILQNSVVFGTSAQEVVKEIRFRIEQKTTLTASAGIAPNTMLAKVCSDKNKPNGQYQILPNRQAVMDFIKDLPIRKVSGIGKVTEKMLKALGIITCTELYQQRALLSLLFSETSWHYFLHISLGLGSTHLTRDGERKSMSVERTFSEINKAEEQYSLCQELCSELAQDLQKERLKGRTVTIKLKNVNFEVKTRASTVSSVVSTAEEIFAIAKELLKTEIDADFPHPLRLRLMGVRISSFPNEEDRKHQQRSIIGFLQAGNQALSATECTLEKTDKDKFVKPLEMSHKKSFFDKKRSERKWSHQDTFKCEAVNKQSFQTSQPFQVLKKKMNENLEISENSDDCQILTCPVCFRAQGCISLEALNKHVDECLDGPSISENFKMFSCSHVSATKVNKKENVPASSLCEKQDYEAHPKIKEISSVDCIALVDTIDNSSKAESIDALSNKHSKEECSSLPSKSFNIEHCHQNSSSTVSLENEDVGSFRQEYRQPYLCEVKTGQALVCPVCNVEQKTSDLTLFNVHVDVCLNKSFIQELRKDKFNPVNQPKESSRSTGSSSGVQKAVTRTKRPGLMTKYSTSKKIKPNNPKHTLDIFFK
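Readout: fluorescence, taken kinetically at 0 and 10 min. Conditions: 10 nM Pol kappa, 15 min RT compound preincubation, 50 nM substrate final. Controls: enzyme-free buffer wells.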
L3MBTL1 inh – qHTS Assay for the Inhibitors of L3MBTL1; Lethal(3)malignant brain tumor-like protein 1 (Homo sapiens), Q9Y468; AlphaScreen L3MBTL1–H3K9me1 peptide binding; Potency, µM (doses to about 57.1 µM), for inactives: at the top dose activity, negative = inhibition, hits mostly inhibitors; AID 485360, 2010; 230,000 compounds, 0.66% hits; further: on the % scale 0 is the no-effect control and ±100 the full control effect; nearly all actives have a fitted effect of over 60% in size
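Read-out is AlphaScreen signal from streptavidin donor and nickel chelate acceptor beads (10 ug/mL final each) bridging L3MBTL1 (50 nM) and biotinylated K9-monomethylated H3(1-15) peptide (75 nM), after 30 min compound exposure at room temperature.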
Pol eta inh – qHTS for Inhibitors of Polymerase Eta; DNA polymerase eta (Homo sapiens), Q9Y253; recombinant Pol eta, fluorescent DNA replication assay; Potency, µM (doses to about 114 µM), for the others: top-dose activity change, negative = inhibition, hits mostly inhibitors; 390,000 compounds, 1.2% hits; AID 588591, 2011; further: on the % scale 0 is the no-effect control and ±100 the full control effect
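Pol eta (10 nM) was preincubated with compounds for 15 min at room temperature, after which fluorescent replication substrate (50 nM final) was added to start the reaction. Fluorescence was read kinetically at 0 and 10 min.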
Pol iota inh – qHTS for Inhibitors of Polymerase Iota. Pol iota fluorescent replication assay, 10 min. 390,000 compounds, 1% hits. AID 588590, 2011. Potency, µM (titrated, usually from 115 µM), for inactives: at the highest dose activity, negative = inhibition, actives largely listed as inhibitors. DNA polymerase iota (Homo sapiens), Q9UNA4
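Pol iota at 10 nM preincubated 15 min with compounds at room temperature; reaction started with fluorescent substrate, 50 nM final. Fluorescence read kinetically at 0 and 10 min; buffer-only wells as negative control.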
* marks the source's active call; other numbers are inactive results; [ ] = another dose, or the depositor's remark. Shown are actives, neighbours in structure and some others; about 2.5% of the full set was active somewhere. The call rests on the fitted dose curve; in most records, active means well fitted curve in the direction sought with a large enough effect; inconclusive means small, poorly fitted or top-dose-only effect, or another doubt; inactive means no such curve, though single readings can be large; an effect the other way counts as inactive or inconclusive. Potency means the concentration at half of the fitted maximal effect.

How did COc1ccc(S(=O)(=O)N2CCOC2CNC(=O)C(=O)NCc2ccc3c(c2)OCO3)cc1 (configuration not stated) do in these assays?
POLK inh: -19%; Pol eta inh: -11%; Pol iota inh: 18%

What do the screens show for `COc1ccc2cc(/C=C3\SC(=S)NC3=O)c(N3CCOCC3)nc2c1`?
POLB inh: inconclusive; APE1 inh: inconclusive; POLK inh: -25%; L3MBTL1 inh: -5%; Pol eta inh: 20µM*; Pol iota inh: -6%

How did COc1cc(/C=N/Nc2ccccc2[N+](=O)[O-])ccc1OC(=O)c1ccccc1F do in these assays?
POLB inh: 5%; APE1 inh: 2%; POLK inh: -3%; L3MBTL1 inh: -10%; Pol eta inh: -11%; Pol iota inh: 42%

Results for Cc1ncc(CN2CCC(C(=O)Nc3cccc(-c4cscn4)c3)CC2)cn1 ?
POLB inh: 13%; APE1 inh: 20%; POLK inh: 0%; Pol eta inh: -19%; Pol iota inh: 28%

Results for N#Cc1c(NC(=O)CSc2nnc(-c3ccco3)n2-c2ccccc2)sc2c1CCC2 ?
POLB inh: 25µM*; APE1 inh: inconclusive; POLK inh: inconclusive; Pol eta inh: inconclusive; Pol iota inh: inconclusive

What do the screens show for `O=Cc1c(-c2ccc(Cl)cc2)oc2ccc(O)cc12`?
POLK inh: inconclusive; Pol eta inh: 45µM*; Pol iota inh: inconclusive

What do the screens show for `CCOc1ccc2nc(N3CCN(C(=O)c4ccc5c(c4)CCCC5)CC3)sc2c1`?
POLB inh: -28%; POLK inh: -7%[60.1 µM]; Pol eta inh: -6%; Pol iota inh: 9%

What do the screens show for `CCOc1ccccc1Oc1coc2cc(OCC(=O)O)ccc2c1=O`?
POLB inh: 10µM*; APE1 inh: inconclusive; POLK inh: -41%; L3MBTL1 inh: inconclusive; Pol eta inh: 28µM*; Pol iota inh: 3%

How did COc1ccccc1C(=O)NC1CCSc2ccccc21 (configuration not stated) do in these assays?
POLB inh: -3%; APE1 inh: -12%; POLK inh: 1%; Pol eta inh: -18%; Pol iota inh: 15%

What do the screens show for `COc1ccccc1C(c1c(O)cc(C)n(Cc2ccco2)c1=O)N1CCCCC1` (configuration not stated)?
POLB inh: 21%; POLK inh: -3%[60.1 µM]; Pol eta inh: -18%; Pol iota inh: 3%

How did Nc1ccc(S(=O)(=O)Nc2nc3ccccc3o2)cc1 do in these assays?
POLB inh: 79µM*; APE1 inh: -5%; POLK inh: inconclusive; L3MBTL1 inh: -4%; Pol eta inh: 45µM*; Pol iota inh: inconclusive

How did CCOC(=O)c1c(S(=O)(=O)N2CCC(C(=O)N3CCN(c4ccc(F)cc4)CC3)CC2)c(C)n(C)c1C do in these assays?
POLB inh: 17%; POLK inh: 1%[60.1 µM]; Pol eta inh: -12%; Pol iota inh: -6%

What do the screens show for `C=C1C=C(C(F)F)n2ncc(C(=O)Nc3ccc(C(C)CC)cc3)c2N1` (configuration not stated)?
APE1 inh: 40%

What do the screens show for `CCc1nnc(NS(=O)(=O)c2ccc(NC(=O)c3ccccc3)cc2)s1`?
POLB inh: -5%; APE1 inh: 7%; POLK inh: -6%; Pol eta inh: -3%; Pol iota inh: 15%

How did CCOC(=O)N1CCC(N2Cc3cccc(C(=O)NCc4ccc(OC)cc4)c3C2=O)CC1 do in these assays?
POLB inh: 16µM*; APE1 inh: 4%; L3MBTL1 inh: inconclusive

What do the screens show for `Cc1cc2nc(C)n(CCCNC(=O)Nc3cccc4ccccc34)c2cc1C`?
POLB inh: 40µM*; APE1 inh: 10%; POLK inh: -23%; Pol eta inh: -3%; Pol iota inh: inconclusive

Results for CCCNC(=O)COC(=O)c1c2c(nc3ccccc13)CCC2 ?
POLB inh: 50µM*; APE1 inh: -5%; POLK inh: inconclusive; Pol eta inh: 50µM*; Pol iota inh: 25µM*

What do the screens show for `CC(=O)Nc1ccc(Nc2nc(-c3cc4ccccc4oc3=O)cs2)cc1`?
POLB inh: 0%; APE1 inh: 17%; POLK inh: 3%; L3MBTL1 inh: -1%; Pol eta inh: 9%; Pol iota inh: 145%

What do the screens show for `Cc1ccc(S(=O)(=O)N2CCCCC2)cc1NCC(=O)Nc1ccc(Br)cc1F`?
Pol eta inh: -21%

How did COC1=CCC2([N+](=O)[O-])CN(CCO)CC1([N+](=O)[O-])C2 (configuration not stated) do in these assays?
POLB inh: 0.2µM*; APE1 inh: 12%; POLK inh: -14%; L3MBTL1 inh: -16%; Pol eta inh: -9%; Pol iota inh: 4%

Results for Cc1nnc(SCC(=O)NCc2ccccc2F)c2nn(-c3ccc(Cl)cc3)c(C)c12 ?
POLB inh: inconclusive; POLK inh: -1%[60.1 µM]; Pol eta inh: inconclusive; Pol iota inh: 71µM*

Results for CC1CC1C(=O)OCC(=O)Nc1ncc(Cl)cc1Cl (configuration not stated) ?
APE1 inh: -9%; POLK inh: inconclusive; L3MBTL1 inh: inconclusive; Pol eta inh: 28µM*; Pol iota inh: 14µM*

How did O=c1ccc2ccc(Oc3ccc([N+](=O)[O-])cc3Cl)cc2o1 do in these assays?
POLB inh: -20%; APE1 inh: -1%; POLK inh: 1%; Pol eta inh: -10%; Pol iota inh: 14%

Results for COCCNc1oc(-c2cccs2)nc1S(=O)(=O)c1ccc(C)cc1 ?
POLB inh: inconclusive; APE1 inh: -3%; POLK inh: -1%; L3MBTL1 inh: -13%; Pol eta inh: -9%; Pol iota inh: 31%

Results for O=C(CSc1ccc2c(c1)OCCO2)NCc1ccco1 ?
POLB inh: 40µM*; APE1 inh: -1%; POLK inh: inconclusive; L3MBTL1 inh: -6%; Pol eta inh: inconclusive; Pol iota inh: inconclusive

Assay outcomes deposited in PubChem by National Center for Advancing Translational Sciences (NCATS).
